Source: PubChem BioAssay (National Center for Advancing Translational Sciences (NCATS))
Most compounds without a hit are left out; they make up all but 1.4% or so of the library.
KCNH2 3.1 inh – qHTS for Inhibitors of KCHN2 3.1: Mutant qHTS. 340,000 tested, 0.95% active. AID 720553, 2013. U2OS KCNH2 3.1, thallium flux FluxOr; stronger effect = lower value. activity change, % (tested at about 1.8 µM);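 active means maximum activity change below -70%; inconclusive means maximum activity change from -70% to -50%; inactive means maximum activity change above -50%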;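 further: thallium influx rate constant from kinetic fluorescence after stimulation buffer; on the % scale 0 is the no-effect control and ±100 the full control effect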
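Kinetic fluorescence (2 min after stimulation buffer) measures Tl+ influx through KCNH2 3.1 expressed by viral transduction in U2OS cells; the rate constant is normalized against DMSO controls serving as positive and negative references.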
Rango release inh – qHTS Assay for Inhibitors of RanGTP induced Rango (Ran-regulated importin-beta cargo) - Importin beta complex dissociation. Snurportin-1 (Homo sapiens) + GTP-binding nuclear protein Ran (Homo sapiens) + Importin …. Biochemical FRET Rango-importin beta, RanGTP-induced dissociation. Potency, µM (doses to about 46.1 µM), inactives show at the highest dose activity change, negative = inhibition. 340,000 tested, 0.071% active. AID 540253, 2011; further: potency means the concentration at half of the fitted maximal effect; % of control where 0% means no effect; nearly all actives have a fitted effect of over 45% in size
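Rango/importin beta premix (0.1/0.25 uM final), PBS + 1 mM DTT + 0.02% Tween-20 + 0.1% BSA; cpd 5 min RT; FRET pre-read; + RanGTP-RCC1 (0.6 uM Ran, 2 mM GTP, 0.2 uM RCC1); 45 min RT; FRET post-read, ex 430, em 486/530 nm.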
CCT modulator – High-Throughput Screening for Modulators of Cytosolic Chaperonin Activity. purified chaperonin ATPase assay, HTRF ADP detection, 30 min. 360,000 tested, 0.3% active. AID 651819, 2012. activity change, % (concentration not given with the values), hits read low; in the data active means activity change below about -30%; further: on the % scale 0 is the no-effect control and ±100 the full control effect
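ATPase activity: ADP formed was measured by HTRF Transcreener (665/615 nm ratio) after 30 min at 37 deg C with 10 uM ATP. Compounds screened at one 76 uM concentration against 40 or 20 nM TRiC in Tris pH 7.4/KCl/MgCl2/DTT buffer.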
MmCpn inh – Inhibitors of TCP-1 ring complex (TRiC) of Methanococcus maripaludis (MmCpn): qHTS. Chaperonin Mm-Cpn (Methanococcus maripaludis). purified Mm-Cpn ATPase, ADP Transcreener TR-FRET. Potency, µM (series often up to 76.9 µM), for the others: top-dose activity, negative = inhibition, usual class: inhibitors. 330,000 tested, 0.031% active; active means well fitted inhibition curve with a large enough effect; inconclusive means small, poorly fitted or top-dose-only effect; further: potency means the concentration at half of the fitted maximal effect; on the % scale 0 is the no-effect control and ±100 the full control effect; nearly all actives have a fitted effect of over 80% in size
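Inhibition of chaperonin ATP hydrolysis is measured as reduced ADP production, detected by competitive TR-FRET in which signal falls with ADP. Final enzyme 25 nM and ATP 10 uM, reacted 30 min at 37°C.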
Rango complex inh – qHTS Assay for Inhibitors of Rango (Ran-regulated importin-beta cargo) - Importin beta complex formation; Importin subunit beta-1 (Homo sapiens), Q14974; Rango CFP/YFP FRET sensor + importin beta, 45 min; Potency, µM (titrated, usually from 92.2 µM), without a hit: top-dose inhibition of complex formation; 340,000 tested, 0.031% active;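 further: potency means the concentration at half of the fitted maximal effect; 0% = DMSO wells and 100% = buffer wells lacking importin beta; nearly all actives have a fitted effect of over 15% in size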
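FRET biosensor Rango (snurportin 1 IBB between N-terminal EYFP and C-terminal Cerulean), 50 nM in PBS/1 mM DTT/0.02% Tween-20/0.1% BSA, preincubated 5 min RT with compound; 0.125 microM importin beta added, 45 min RT, CFP/YFP FRET ratio read.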
KCNH2 WT inh – qHTS for Inhibitors of KCHN2 3.1: Wildtype qHTS; Voltage-gated inwardly rectifying potassium channel KCNH2 (Homo sapiens), Q12809; U2OS, BacMam KCNH2, thallium flux FluxOr; stronger effect = lower value; activity change, % at 1.84 µM; 340,000 tested, 0.37% active;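 active means maximum activity change below -70%; inconclusive means maximum activity change between -70% and -50%; inactive means maximum activity change above -50%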; further: on the % scale 0 is the no-effect control and ±100 the full control effect
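U2OS cells were transduced with wild-type KCNH2 virus (2.03 x 10^8 / mL) for 4 h at room temperature, then cultured overnight at 37 C. Thallium flux was read with FluxOr dye. Rate constants were normalized to DMSO controls.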
The depositor's hits bear a star; ? = inconclusive; . = no result given. Unless noted, the call rests on the fitted dose curve.

SMILES	KCNH2 3.1 inh	Rango release inh	CCT modulator	MmCpn inh	Rango complex inh	KCNH2 WT inh
Cc1ccc(C)c(N(C(=O)CNC(=O)c2ccco2)C(C(=O)NCC2CCCO2)c2ccccc2)c1 (centres undefined)	-75*	1%	0	0%	1%	-5
COC(=O)c1cc(S(=O)(=O)NCC2CCN(Cc3ccc(C)cc3)CC2)c[nH]1	-76*	26%	0	-7%	0%	-26
C/C=C(\C)C(=O)N1CCC(C(=O)c2ccccc2)CC1	13	-2%	-2	1%	-2%	6
C=CC[C@@H](CC(=O)N[C@@H](CO)Cc1ccccc1)C(=O)N[C@H](COC(=O)[C@@H](CC=C)Cc1ccc(F)cc1)Cc1c[nH]c2ccccc12	-6	-4%	1	1%	0%	7
CCCCn1c(N)c(N(CCOC)C(=O)c2c(C)noc2C)c(=O)[nH]c1=O	12	0%	-2	2%	3%	-15
COc1ccc(CCNC(=O)Cn2nc(C)c3c(C)n(-c4ccc(C)cc4)nc3c2=O)c(OC)c1	.	.	.	-6%	.	.
CC1CCN(c2oc(-c3ccc(F)cc3)nc2C#N)CC1	-11	24%	0	0%	3%	-3
Cc1n[nH]c(C)c1Sc1ccccc1N=Cc1cc(Cl)cc([N+](=O)[O-])c1O	-5	-15%	-17	-1%	2%	-133*
CCCCn1c(O)c(/C=C/C=C/C=Nc2ccccc2)sc1=S	-40	-30%	-12	-1%	?	-3
Cc1ccc(C(=O)N/C(=C\c2ccc(F)cc2)C(=O)NCCCn2ccnc2)cc1	-114*	8%	0	-1%	0%	-95*
CCN(CC)CCCN(C(=O)c1ccc(OC)cc1)c1nc(-c2ccc(OC)cc2)cs1	-95*	-13%	-1	-5%	2%	?
O=C(Nc1nnc(S(=O)(=O)N2CCCC2)s1)c1ccccc1Cl	4	-27%	-2	1%	-1%	18
O=C(NC1CC2CCCC(C1)N2S(=O)(=O)c1ccccc1)c1ccccc1 (centres undefined)	-4	1%	2	2%	-1%	18
COc1cc2[nH]c(=O)n(CCCCCC(=O)N3CC=C(c4ccccc4)CC3)c(=O)c2cc1OC	3	-6%	-2	1%	0%	-2
CN(C(=O)c1cc([N+](=O)[O-])ccc1N1CCCC1)C1CCCCC1	-10	5%	-2	0%	1%	-16
O=C(CCc1ccccc1)Nc1ccc(Cl)cn1	-9	8%	-53*	1%	4%	-10
CCN(CC)CC(O)COc1ccccc1C(=O)CCc1ccccc1 (centres undefined)	-71*	-17%	0	0%	0%	25
CCCCNC(=O)c1ccc(S(=O)(=O)c2ccc(Cl)cc2)c(NC(C)=O)c1	-9	-25%	3	0%	-3%	-17
CCn1nc(C(=O)OC(C(=O)c2c[nH]c3ccccc23)c2ccccc2)c2ccccc2c1=O (centres undefined)	-76*	2%	-2	-10%	0%	-3
COC(=O)C(Cc1ccccc1)NC(=O)CCCC(=O)NCc1cccc(OC)c1 (centres undefined)	-2	3%	0	1%	-1%	-70*
COC(=O)c1c(-c2ccc(SC)cc2)sc2ccc(OC)cc12	?	0%	-6	-11%	1%	-4
CCOc1ccccc1CNCC1CCCO1 (centres undefined)	-3	1%	0	0%	5%	-3
